Laboratory results as given in PubChem BioAssay (NCI).
The panel holds about 83,000 compounds, 20% with a hit somewhere; the sample as a whole holds those more often.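 Percent growth is the endpoint: 0 to 100 indicates growth inhibition (40 means 60% inhibition), 0 means no net growth, and negative values indicate cell death.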 Unmarked numbers belong to inactive results. Activity calls are given as the source filed them.

Tested on: SK-MEL-28 melanoma
Experiment: NCI-60 one-dose screen, 48 h (100 = growth as untreated, 0 = no growth, -100 = all killed)
Conditions: 10 µM
Experimental: Growth inhibition of the SK-MEL-28 human tumor cell line is measured as a screen for anti-cancer activity. Cells are grown in 96 well plates and exposed to the test compound for 48 hours. Compounds are tested at a single concentration, which is 10^-5 M for most compounds. The reported endpoint is percent growth (GI% or GIPRCNT), where numbers from 0 - 100% represent growth inhibition, and numbers from -100% - 0 represent cell death. For example, a value of 40 represents 60% growth inhibition. A value of 0 means no net growth occurred over the course of the experiment. A value of -40 indicates 40% of cells at the beginning of the experiment died by the end of the experiment. A value of -100 means all cells are dead at the end of the experiment.
NCI-60 Human Tumor Cell Lines Screen was performed using the standard one-dose NCI protocol, which is described in more detail at https://dtp.cancer.gov/discovery_development/nci-60/default.htm.
Compounds with GIPRCNT values below 10 were considered active. Activity score was based on GIPRCNT using the following formula: […]
Score is 0 for GIPRCNT values of 100 or above, 50 for GIPRCNT values of 0, and 100 for GIPRCNT values of -100.

Point of comparison: `COc1ccc(C2NCCc3c2[nH]c2ccccc32)cc1CN1CCN(c2ccc(F)cc2)CC1` (stereo not given), growth 67.9%. Against it:
- Cc1cc2c(c(C)c1Cl)C(=O)/C(=C/c1cccc([N+](=O)[O-])c1)O2 — higher, 102%
- CN1CCN(Cc2ccc(NC(=O)c3cncc(C#Cc4nc(N)nc5[nH]ncc45)c3)cc2C(F)(F)F)CC1 — higher, 94.3%
- O=c1oc2ccc(F)cc2c(=O)n1-c1ccc(F)cc1F — lower, 23%
- Clc1ccc(COc2ccc(Nc3ncnc4onc(-c5ccccc5)c34)cc2)cc1 — higher, 92.1%
- COC(=O)/C(CCC=C(C)C)=C1\[C@@H](OC(C)=O)C[C@@]2(C)[C@H]1CC(=O)[C@H]1[C@@]3(C)CC[C@H](NCc4ccccc4)[C@@H](C)[C@@H]3CC[C@@]12C — higher, 96.7%
- COC(=O)c1c2c(c(C)[n+]([O-])c1C)C(=O)C(NCc1ccc(Br)cc1)=CC2=O — lower, 65.3%
- COc1ccc(-c2nocc2-c2cccs2)cc1 — higher, 103%
- CN1C(=O)N(C)C2C1NN=c1s/c(=C\c3c[nH]c4ccccc34)c(=O)n12 (stereo not given) — higher, 69.4%
- N#C/C(=C\c1c(-c2ccccc2)[nH]c2ccccc12)S(=O)(=O)c1ccccc1 — lower, 52.4%
- Cc1sc2ncn(CC(=O)Nc3ccc(S(N)(=O)=O)cc3)c(=O)c2c1C — higher, 110%
- CC1=C(C(=O)OCC2CCN(C(=O)OC(C)(C)C)CC2)[C@@H](c2cccc(C#N)c2)C2=C(CC(C)(C)CC2=O)N1 — lower, 61.3%
- O=c1oc2ccc(-c3ccc(F)cc3F)cc2c(=O)n1-c1ccc(Cl)c(C(F)(F)F)c1 — lower, 20.3%
- N#C/C(=C1\SC(=O)CN1c1ccccc1)c1nc2ccccc2s1 — higher, 106%
- C#CCn1cc(C=C2C(=O)NC(=O)NC2=O)c2cc(Cl)ccc21 — higher, 106%
- CC/C(=C(\CC)c1ccc(OCC[N+](C)(C)C)cc1)c1ccc(OC)cc1 — higher, 76.7%
- COc1cc(C2CC(c3ccc(Nc4nc(NCCO)nc(N5CCOCC5)n4)cc3)=NN2c2cc(Cl)cc(Cl)c2)cc(OC)c1OC (stereo not given) — higher, 72.8%
- FC(F)(F)c1cccc(CNC2CCN(CCc3ccccc3)CC2)c1 — higher, 85.1%
- O=C(N/N=C/c1ccccc1Cl)C(=O)Nc1cccc(C(F)(F)F)c1 — higher, 113%
- COC(=O)C1=C(C)NC(C)=C(C(=O)OC)C(N2C(=O)CCC2=O)C1 (stereo not given) — higher, 95.5%
- COc1cc(NC(=O)CCSc2nc3ccccc3c(=O)n2Cc2ccccc2)cc(OC)c1OC — higher, 102%
- COc1cccc(C(=O)NC(c2ccc(C)cc2)c2cc(Cl)c3cccnc3c2O)c1 (stereo not given) — lower, 44%
- COc1nccc2cc3c(=O)n4c(cc5ccccc54)c(=O)n3c12 — higher, 109%
- Cc1cc(OC(=O)c2ccc([N+](=O)[O-])cc2)nc2[nH]c(=O)sc12 — higher, 109%
- C[C@@H](C(=O)NCCCC#Cc1cnc(Nc2ccc(C#N)cc2)nc1NC1CC1)N(C)C(=O)/C=C/CN(C)C — lower, 52.1%
- O=C1Nc2ccccc2/C1=C/c1cccs1 — higher, 102%
- CCCCCCCCCCOC(=O)c1ccccc1C(=O)OCCCC — higher, 119%
- C=CCN1C(=O)/C(=c2\sc3n(c2=O)NC2C(N=3)N(CC)C(=O)N2CC)c2ccccc21 (stereo not given) — lower, 59.9%
- O=C(CCN1C(=O)c2ccccc2C1=O)Nc1ccc(Cl)cc1 — higher, 117%
- O=NN(Cc1cccnc1)C(=O)NC1CCCCC1 — higher, 104%
- COc1ccccc1N1CCN(C(CNS(=O)(=O)c2ccc(Cl)cc2)c2cccnc2)CC1 (stereo not given) — higher, 85.2%
- O=C(CN1C(=O)/C(=C\c2ccc(Cl)cc2)SC1=S)Nc1ncc(Cc2ccc(Cl)cc2)s1 — higher, 106%
- O=S(=O)(c1ccccc1)n1cc2c(c1-c1ccccc1)CCc1sc(Nc3ccccc3)nc1-2 — higher, 106%
- CCCc1c(C)c2sc(=O)[nH]c2[nH]c1=O — higher, 110%
- Cc1c(-c2csc(-n3nc(C(F)(F)F)cc3C(F)(F)F)n2)no[n+]1[O-] — higher, 102%
- Fc1cccc(COc2ccc(Nc3ncnc4onc(-c5ccccc5)c34)cc2)c1 — lower, 55.2%
- O=C(Nc1ccccc1O)c1ccc(-c2ccc(Cl)cc2Cl)o1 — higher, 98.6%

`O=c1oc2ccc(Br)cc2c(=O)n1-c1ccc(Br)cc1F` was tested, and the growth was -22.6% (active).
In the case of `O=C(Nc1ccc(Br)cc1F)c1cc(F)ccc1O`, the growth is reported as 6.8% (active).
With `O=c1oc2ccc(I)cc2c(=O)n1-c1ccc(I)cc1F` the growth was -4.19% (active).
